Our source for the outcome and max response values is PubChem BioAssay (NCATS).

SMILES strings stand for the structures. Records with an inconclusive call do not appear. The source made the active and inactive calls. Unless noted, calls come from the whole dose curve.

The target in the first experiment is Peroxisome proliferator-activated receptor delta (Homo sapiens) (UniProt Q03181). In words: qHTS assay for small molecule agonists of peroxisome proliferator-activated receptor delta signaling (AID 588534).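 Note: 0% = DMSO basal wells and 100% = positive control agonist at 10 µM.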 The following applies: HEK293T PPARdelta-UAS-bla, beta-lactamase ratio, 18 h; series mostly up to 76.7 µM. The essentials:
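Agonist-mode beta-lactamase reporter readout (CCF4 dye, 2 h at RT) after 18 h at 37 °C exposure to a titration; Hill-equation fitting gave EC50 and maximal response.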
On to `CC(=O)NS(=O)(=O)c1ccc(N)cc1`, for which the result was inactive.

Consider `CCCC(O)C(CC)CO` (configuration not stated), for which the result was inactive.

For the compound `Nc1nc(Cl)nc2c1ncn2[C@H]1C[C@H](O)[C@@H](CO)O1`, the outcome was inactive.

As to `CCOP(=S)(OCC)Oc1ccc2c(C)c(Cl)c(=O)oc2c1`, the outcome was inactive.

On to `Cn1c(=O)c2[nH]cnc2n(C)c1=O`, for which the outcome was inactive.

Take `Cc1noc(NS(=O)(=O)c2ccc(N)cc2)c1C`: the result was inactive.

With `CC(C)c1cccc(C(C)C)c1O`, the result was inactive.

For the compound `CC(=O)N1CCN(c2ccc(OC[C@H]3CO[C@](Cn4ccnc4)(c4ccc(Cl)cc4Cl)O3)cc2)CC1`, the result was inactive.

With `O=C1c2ccccc2C(=O)c2ccccc21`, the result was inactive.

For the compound `C=CCc1ccc(O)c(OC)c1`, the result was inactive.

In the case of `N[C@@H](Cc1cc(I)c(Oc2ccc(O)c(I)c2)c(I)c1)C(=O)O`, the result was inactive.

`COc1cc(OC)c(C(=O)CCCN2CCCC2)c(OC)c1`: the result was inactive.

Take `CN=C(NC#N)NCCSCc1nc[nH]c1C`: the outcome was inactive.

For `Oc1cccc(O)c1`, the result was inactive.

On to `[N-]=[N+]=CC(=O)OC[C@H](N)C(=O)O`, for which the outcome was inactive.

Regarding `O=C1c2c(O)cccc2Cc2cccc(O)c21`, the result was inactive.

Take `Oc1ccccc1`: the outcome was inactive.

As for `C[C@]12CCC(=O)C=C1CC[C@@H]1[C@@H]2CC[C@]2(C)C(=O)CC[C@@H]12`, the result was inactive.

As to `O=C(O)/C=C\C(=O)O`, the outcome was inactive.

As to `COC(=O)c1ccc(O)cc1`, the result was inactive.

Take `CC(O)C(=O)O` (configuration not stated): the outcome was inactive.

As for `CC(C)Cc1ccc(C(C)C(=O)O)cc1` (configuration not stated), the result was inactive.

Regarding `Oc1ccc(Cl)cc1`, the result was inactive.

For `Nc1ccc([As](=O)(O)O)cc1`, the result was inactive.

`O=C(O)CCCc1ccc(N(CCCl)CCCl)cc1`: the outcome was inactive.

System in a further experiment: not listed separately
Description: qHTS assay for small molecule antagonists of peroxisome proliferator-activated receptor delta signaling (AID 588535; active = well fitted inhibition curve with a large enough effect in the signal ratio, with a control signal flat, not every such curve was filed as active; the % refers to the signal ratio;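 for max response: cells co-treated with a PPAR-delta agonist as stimulator during compound exposure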). The following applies: HEK293T PPARd-UAS-bla, beta-lactamase FRET ratio, 18 h; 460 nm channel. An outline of the steps: (§1)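 Titrations were run on PPAR-delta-UAS-bla HEK293T cells in charcoal/dextran-stripped serum, incubated 18 h at 37 C. CCF4 fluorescence (460/530 nm) after 2 h RT; Hill equation yields IC50 and maximal response.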
`CC(C)c1cccc(C(C)C)c1O`: the max response was -11.4%.

As to `O=C1c2ccccc2C(=O)c2ccccc21`, the max response was found to be 36.9%.

With `[N-]=[N+]=CC(=O)OC[C@H](N)C(=O)O`, the max response was determined as 46.8%.

With `Oc1ccc(Cl)cc1`, the max response is -18.6%.

On to `Nc1ccc([As](=O)(O)O)cc1`, for which the max response was -12.8%.

As to `O=C(O)CCCc1ccc(N(CCCl)CCCl)cc1`, the max response was 26.1%.

For another experiment, the target named is Peroxisome proliferator-activated receptor delta (Homo sapiens) (UniProt Q03181). The experiment is described as above. The following applies: HEK293T PPARd-UAS-bla, beta-lactamase FRET ratio, 18 h; series mostly up to 76.7 µM. The essentials: as §1
Chain of Peroxisome proliferator-activated receptor delta (Homo sapiens) (Q03181 whole entry, looked up): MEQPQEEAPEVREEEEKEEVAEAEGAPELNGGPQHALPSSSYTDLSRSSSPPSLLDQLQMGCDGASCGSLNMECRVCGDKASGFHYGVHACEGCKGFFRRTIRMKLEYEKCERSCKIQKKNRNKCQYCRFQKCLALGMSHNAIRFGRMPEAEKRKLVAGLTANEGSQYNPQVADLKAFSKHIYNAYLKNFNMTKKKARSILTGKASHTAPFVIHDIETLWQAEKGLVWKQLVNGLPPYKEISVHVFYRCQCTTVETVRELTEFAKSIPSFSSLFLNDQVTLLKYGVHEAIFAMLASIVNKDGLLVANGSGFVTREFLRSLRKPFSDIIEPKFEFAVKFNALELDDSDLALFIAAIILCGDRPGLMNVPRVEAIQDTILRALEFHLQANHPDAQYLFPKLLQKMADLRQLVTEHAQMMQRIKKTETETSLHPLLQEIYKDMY
`CC(C)c1cccc(C(C)C)c1O`: the outcome was inactive.

In the case of `O=C1c2ccccc2C(=O)c2ccccc21`, the result was inactive.

In the case of `[N-]=[N+]=CC(=O)OC[C@H](N)C(=O)O`, the result was inactive.

Regarding `Oc1ccc(Cl)cc1`, the result was inactive.

`Nc1ccc([As](=O)(O)O)cc1`: the result was inactive.

Take `O=C(O)CCCc1ccc(N(CCCl)CCCl)cc1`: the outcome was inactive.
